Test results from publication PMC13423814.

Target: HNRNPC (UniProt P07910)
Conditions: DSSO, in cells

HNRNPR, O43390
cross-linked residues: K374 - K8
